# Experimental data as given in PubChem BioAssay (NCI).
# The panel holds about 83,000 compounds, 20% with a hit somewhere; the sample as a whole holds those more often.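 Method: cells in 96-well plates; compound added at one concentration; 48 h incubation; percent growth measured; values under 10 scored active.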 A number with no mark means an inactive call. The source made the active and inactive calls.
# Test system: IGROV1 ovarian
# Assay: NCI-60 one-dose screen, 48 h (100 = growth as untreated, 0 = no growth, -100 = all killed)
# Conditions: 10 µM unless noted
row,SMILES,growth
1,COc1ccc(O)c(N=Nc2nccs2)c1,70.2%
2,CCc1nc(N)nc(N)c1C#CC(C)c1cc(-c2ccnc(C)c2)c2oc(C)nc2c1 (stereo unspecified),2.77% (active)
3,CC(=O)Nc1ccc(-n2c(O)c(/C=N/NC(=O)Cc3ccccc3Nc3c(Cl)cccc3Cl)sc2=S)cc1,96.7%
4,O=Nc1c(O)c(Cl)cc2ccccc12,59.1%
5,FC(F)(F)c1ccc(-c2cn3nc(-c4c[nH]c5ccc(Br)cc45)sc3n2)cc1,73.2%
6,Cn1cc(-c2nonc2-c2c[nH]c3ccccc23)c2cccnc21,39.4%
7,Cn1cc(-c2nonc2-c2cn(C)c3ccc(F)cc23)c2ccccc21,24.6%
8,Brc1ccc(-c2csc(Nc3ccccn3)n2)cc1,79.4%
9,Clc1ccc2c(NCCNc3nc(N4CCOCC4)nc4ccccc34)ccnc2c1,48.8%
10,COc1ccc(-c2cc(-c3ccc(Nc4ccnc5cc(Cl)ccc45)cc3)nc(N3CCOCC3)n2)cc1,103%
11,COc1cc2c(cc1-c1c(C)noc1C)ncc1nc(C3CCCC3)n([C@H](C)COC(F)F)c12,42.1%
12,CCOc1cc2ncc(C#N)c(Nc3ccc(OCc4cccc(F)c4)c(Cl)c3)c2cc1NC(=O)CCCCC1CCSS1 (stereo unspecified),82.2%
13,Oc1ccccc1-c1nnc(CNc2ccc(Cl)cc2)o1,25.9%
14,COc1cc2c(cc1-c1c(C)noc1C)ncc1nc(C3CCCCC3)n([C@H](C)COC(F)F)c12,37.8%
15,COc1cc(/C=C/C(=O)Nc2cccnc2Nc2ccc(F)cc2)cc(OC)c1OC,139%
16,Cn1c(NCCc2ccc(O)c(O)c2)nc2c1c(=O)n(Cc1ccc(Cl)c(Cl)c1)c(=O)n2C,32%
17,Cc1ccc(C2=NN3C(C2)c2cc(Br)ccc2OC32CCN(Cc3ccccc3)CC2)o1 (stereo unspecified),82.1%
18,O=C1/C(=C/C(Cl)=C/c2ccccc2)SC(=S)N1CCc1ccc(O)cc1,-36.6% (active)
19,NC(=O)c1cc(Br)ccc1NC(=O)/C=C/c1ccccc1,86.6%
20,CC(O)CN(CC(C)O)c1ccc2c(c1)Cc1cc([N+](=O)[O-])ccc1-2 (stereo unspecified),55.6%
21,C=C1C(=O)O[C@H]2[C@H]1CC/C(COC(=O)c1cc3cc(OC)ccc3[nH]1)=C\CC[C@@]1(C)O[C@@H]21,-77.1% (active)
22,COc1cc(C(=O)/C=C/c2cccnc2Nc2ccc(Cl)cc2)cc(OC)c1OC,-60.9% (active)
23,O=c1cc(CSc2nnc(SCc3cc(=O)oc4c3ccc3ccccc34)o2)c2ccc3ccccc3c2o1,94.9%

# Test system: OVCAR-3 ovarian
# Assay: as above
# Conditions: 10 µM unless noted
row,SMILES,growth
1,CSc1ccc(-c2n[nH]nc2-c2cc3ccccc3s2)cc1,26.5%
2,Clc1ccc2c(NCCCNc3nc(-n4ccnc4)nc4ccccc34)ccnc2c1,90.2%
3,CN1CCN(c2nc(NCCCNc3ccnc4cc(Cl)ccc34)c3ccccc3n2)CC1,75.8%
4,CN(C)c1ccc(NC(=O)c2ccc(/C=C/C(=O)c3ncc[nH]3)cc2)cc1,25.7%
5,COc1ccc(S(=O)(=O)N2CCCCC2)cc1NC(=O)c1[nH]c(C)c2c1CCCCC2=O,23.5%
6,CCn1c(O)c(/C=N/NC(=O)C(C)c2ccc(CC(C)C)cc2)sc1=S (stereo unspecified),1.8% (active)
7,Cc1nn(-c2cc(=O)[nH]c3ccc(Cl)cc23)c(N)c1C#N,105%
8,O=C1/C(=C(/c2ccccc2)N2CCOCC2)Cc2ccccc21,-60.7% (active)
9,O=C(COc1cccc(/C=C2\COc3ccccc3C2=O)c1)Nc1nccs1,73.8%
10,CCN=C1C=CC(=C(c2ccc(N)cc2)c2ccc(N(CC)CC)c(C)c2)C=C1,-28.9% (active)
11,O=C(C(=O)c1ccc2c(c1)OCO2)c1ccc2c(c1)OCO2,105%
12,COc1ccc(/C=C2\Oc3cc(OCCCCN4CCCC4)ccc3C2=O)cc1,94.3%
13,COc1cc(-c2nn(-c3ccc(Br)cc3)cc2C(=O)O)ccc1O,101%
14,O=c1ccccc(-c2ccc(-c3ccco3)cc2)c1O,28.8%
15,Cn1cc(C(=O)c2nc(-c3c[nH]c4ccc(Br)cc34)no2)c2cc(F)ccc21,97.2%
16,COc1ccc(O)c(N=Nc2nccs2)c1,39.9%
17,CCc1nc(N)nc(N)c1C#CC(C)c1cc(-c2ccnc(C)c2)c2oc(C)nc2c1 (stereo unspecified),17%
18,CC(=O)Nc1ccc(-n2c(O)c(/C=N/NC(=O)Cc3ccccc3Nc3c(Cl)cccc3Cl)sc2=S)cc1,116%
19,O=Nc1c(O)c(Cl)cc2ccccc12,67.3%

row,SMILES,growth
1,FC(F)(F)c1ccc(-c2cn3nc(-c4c[nH]c5ccc(Br)cc45)sc3n2)cc1,107%
2,Cn1cc(-c2nonc2-c2c[nH]c3ccccc23)c2cccnc21,15.2%
3,Cn1cc(-c2nonc2-c2cn(C)c3ccc(F)cc23)c2ccccc21,-18.9% (active)
4,Brc1ccc(-c2csc(Nc3ccccn3)n2)cc1,82.9%
5,Clc1ccc2c(NCCNc3nc(N4CCOCC4)nc4ccccc34)ccnc2c1,-75% (active)
6,COc1ccc(-c2cc(-c3ccc(Nc4ccnc5cc(Cl)ccc45)cc3)nc(N3CCOCC3)n2)cc1,2.68% (active)
7,COc1cc2c(cc1-c1c(C)noc1C)ncc1nc(C3CCCC3)n([C@H](C)COC(F)F)c12,36.5%
8,CCOc1cc2ncc(C#N)c(Nc3ccc(OCc4cccc(F)c4)c(Cl)c3)c2cc1NC(=O)CCCCC1CCSS1 (stereo unspecified),102%
9,Oc1ccccc1-c1nnc(CNc2ccc(Cl)cc2)o1,26.1%
10,COc1cc2c(cc1-c1c(C)noc1C)ncc1nc(C3CCCCC3)n([C@H](C)COC(F)F)c12,37.3%
11,COc1cc(/C=C/C(=O)Nc2cccnc2Nc2ccc(F)cc2)cc(OC)c1OC,113%
12,Cn1c(NCCc2ccc(O)c(O)c2)nc2c1c(=O)n(Cc1ccc(Cl)c(Cl)c1)c(=O)n2C,64.9%
13,Cc1ccc(C2=NN3C(C2)c2cc(Br)ccc2OC32CCN(Cc3ccccc3)CC2)o1 (stereo unspecified),96.6%
14,O=C1/C(=C/C(Cl)=C/c2ccccc2)SC(=S)N1CCc1ccc(O)cc1,-7.98% (active)
15,NC(=O)c1cc(Br)ccc1NC(=O)/C=C/c1ccccc1,-12.2% (active)
16,CC(O)CN(CC(C)O)c1ccc2c(c1)Cc1cc([N+](=O)[O-])ccc1-2 (stereo unspecified),91.7%
17,C=C1C(=O)O[C@H]2[C@H]1CC/C(COC(=O)c1cc3cc(OC)ccc3[nH]1)=C\CC[C@@]1(C)O[C@@H]21,-97.4% (active)
18,COc1cc(C(=O)/C=C/c2cccnc2Nc2ccc(Cl)cc2)cc(OC)c1OC,-97.1% (active)
19,O=c1cc(CSc2nnc(SCc3cc(=O)oc4c3ccc3ccccc34)o2)c2ccc3ccccc3c2o1,105%
